Test results as given in the supplement of paper PMC10849652.
About 7,900 targets were measured; listed, in parts, are those with a hit and a random draw of the rest. About 0.6% of all pairs of compound and target were hits.

Key:
Assay in all cases: log2 fold change, soluble protein after heating vs DMSO (PISA); higher = thermal stabilisation; K562 cells, 10 uM, 30 min; active = over 0.2 and 3.5 SD of the protein, either way, in both replicates (recomputed)
[1] = compound: C1=CC=C(C=C1)[C@H](COC2=CC3=C(C=C2)NC(=O)N3)NC(=O)C4=CC=CN(C4=O)CC5=CC(=C(C=C5)F)F
How it was run: (§1)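 Values are thermal stability changes relative to control samples and are taken from duplicates. They are stated as log2 fold changes. Before quantification by TMTpro 16plex LC-MS/MS with equalised channel sums, K562 cells at 2×10^6 cells/mL were treated with 10 μM compound for 30 min, heated in aliquots for 3 min across 48°C-58°C, pooled, extracted in PBS with 0.5% NP-40 at 4°C, and centrifuged at 21,000xg for 90 min to give the soluble supernatant.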

[2] = compound: CC1=C(SC2=C1C(=N[C@H](C3=NN=C(N32)C)CC(=O)N)C4=CC=C(C=C4)Cl)C
How it was run: as §1

[3] = compound: CC1=C2C(=CC=C1)N=C(N(C2=O)C3=CC=CC=C3C)CN4C=NC5=C(N=CN=C54)N
How it was run: as §1

[4] = compound: Cc1sc2c(c1C)C(c1ccc(Cl)cc1)=N[C@@H](CC(=O)OC(C)(C)C)c1nnc(C)n1-2
How it was run: as §1

[5] = compound: c1ccc([C@@H]2C[C@H]2NC2CCNCC2)cc1
How it was run: as §1

Measured: log2 fold change

VTI1B (UniProt Q9UEU0)
inactive: [1] 0.015 | [2] -0.002 | [3] 0.045 | [4] -0.032 | [5] 0.02

XPO1 (UniProt O14980)
inactive: [1] -0.064 | [2] 0.053 | [3] 0.044 | [4] -0.011 | [5] -0.013

TP53BP1 isoform 2 (UniProt Q12888)
inactive: [1] -0.025 | [2] -0.016 | [3] 0.025 | [4] 0.001 | [5] 0.032

U2AF2 (UniProt P26368)
inactive: [1] -0.004 | [2] 0.057 | [3] 0.045 | [4] 0.044 | [5] 0.005

UTP3 (UniProt Q9NQZ2)
inactive: [1] 0.049 | [2] -0.312 | [3] -0.041 | [4] 0.042 | [5] -0.007

VPS13B (UniProt Q7Z7G8)
inactive: [1] 0 | [2] -0.008 | [3] 0.068 | [4] -0.057 | [5] 0.031

TMEM128 (UniProt Q5BJH2)
inactive: [1] -0.038 | [2] -0.001 | [3] 0.185 | [4] -0.1 | [5] 0

TRIM44 (UniProt Q96DX7)
inactive: [1] -0.027 | [2] 0.008 | [3] -0.002 | [4] -0.006 | [5] 0.012

TTI2 (UniProt Q6NXR4)
inactive: [1] 0.07 | [2] 0.027 | [3] 0.031 | [4] 0.028 | [5] 0.041

TMEM161A (UniProt Q9NX61)
inactive: [1] -0.055 | [2] 0.017 | [3] 0.098 | [4] -0.133 | [5] 0.003

UBR2 (UniProt Q8IWV8)
inactive: [1] -0.16 | [2] 0.04 | [3] 0.009 | [4] -0.014 | [5] -0.28

VPS16 (UniProt Q9H269)
inactive: [1] -0.188 | [2] 0.048 | [3] 0.106 | [4] -0.021 | [5] -0.038

TRIP10 (UniProt Q15642)
Sequence of UniProt Q15642 (Q15642 whole entry, looked up): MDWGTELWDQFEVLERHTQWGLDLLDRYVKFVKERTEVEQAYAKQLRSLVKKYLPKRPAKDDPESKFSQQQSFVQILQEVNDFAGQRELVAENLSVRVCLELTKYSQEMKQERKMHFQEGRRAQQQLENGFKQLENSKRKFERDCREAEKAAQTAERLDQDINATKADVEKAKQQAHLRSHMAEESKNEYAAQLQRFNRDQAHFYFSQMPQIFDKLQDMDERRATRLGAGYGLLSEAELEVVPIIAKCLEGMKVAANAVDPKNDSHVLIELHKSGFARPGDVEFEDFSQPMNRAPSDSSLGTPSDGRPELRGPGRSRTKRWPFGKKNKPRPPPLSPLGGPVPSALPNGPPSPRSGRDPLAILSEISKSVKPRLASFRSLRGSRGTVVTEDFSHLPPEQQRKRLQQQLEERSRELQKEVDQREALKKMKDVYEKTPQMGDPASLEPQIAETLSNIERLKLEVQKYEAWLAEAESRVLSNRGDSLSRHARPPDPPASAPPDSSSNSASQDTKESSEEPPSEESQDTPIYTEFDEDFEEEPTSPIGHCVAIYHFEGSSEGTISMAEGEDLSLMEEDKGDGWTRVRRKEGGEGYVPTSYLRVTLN
inactive: [1] 0.016 | [2] 0.005 | [3] 0.081 | [4] 0.014 | [5] 0.037

TMEM164 (UniProt Q5U3C3)
inactive: [1] -0.195 | [2] -0.047 | [3] 0.257 | [4] -0.22 | [5] 0.068

VPS53 isoform 4 (UniProt Q5VIR6)
inactive: [1] -0.009 | [2] 0.02 | [3] 0.049 | [4] -0.006 | [5] -0.007

TMEM173 (UniProt Q86WV6)
inactive: [1] -0.035 | [2] 0.045 | [3] 0.086 | [4] -0.099 | [5] -0.005

VWA3B isoform 6 (UniProt Q502W6)
inactive: [1] -0.161 | [2] 0.069 | [3] 0.162 | [4] 0.129 | [5] 0.064

UBE2E3 (UniProt Q969T4)
Sequence of UniProt Q969T4 (Q969T4 whole entry, looked up): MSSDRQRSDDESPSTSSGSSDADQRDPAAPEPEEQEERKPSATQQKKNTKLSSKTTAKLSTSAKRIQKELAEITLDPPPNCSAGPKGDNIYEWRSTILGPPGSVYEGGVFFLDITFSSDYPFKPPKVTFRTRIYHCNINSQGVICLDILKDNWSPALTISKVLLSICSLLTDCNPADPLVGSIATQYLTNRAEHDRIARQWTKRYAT
inactive: [1] -0.076 | [2] 0.119 | [3] 0.115 | [4] -0.088 | [5] -0.023

WDR7 (UniProt Q9Y4E6)
inactive: [1] -0.037 | [2] 0.013 | [3] -0.068 | [4] -0.131 | [5] -0.093

WDR61 (UniProt Q9GZS3)
inactive: [1] -0.035 | [2] 0.04 | [3] 0.077 | [4] 0.032 | [5] 0.012

XIAP (UniProt P98170)
inactive: [1] 0.05 | [2] 0.003 | [3] 0 | [4] 0.048 | [5] 0.002

TUT4 (UniProt Q5TAX3)
Sequence of UniProt Q5TAX3 (Q5TAX3 whole entry, looked up): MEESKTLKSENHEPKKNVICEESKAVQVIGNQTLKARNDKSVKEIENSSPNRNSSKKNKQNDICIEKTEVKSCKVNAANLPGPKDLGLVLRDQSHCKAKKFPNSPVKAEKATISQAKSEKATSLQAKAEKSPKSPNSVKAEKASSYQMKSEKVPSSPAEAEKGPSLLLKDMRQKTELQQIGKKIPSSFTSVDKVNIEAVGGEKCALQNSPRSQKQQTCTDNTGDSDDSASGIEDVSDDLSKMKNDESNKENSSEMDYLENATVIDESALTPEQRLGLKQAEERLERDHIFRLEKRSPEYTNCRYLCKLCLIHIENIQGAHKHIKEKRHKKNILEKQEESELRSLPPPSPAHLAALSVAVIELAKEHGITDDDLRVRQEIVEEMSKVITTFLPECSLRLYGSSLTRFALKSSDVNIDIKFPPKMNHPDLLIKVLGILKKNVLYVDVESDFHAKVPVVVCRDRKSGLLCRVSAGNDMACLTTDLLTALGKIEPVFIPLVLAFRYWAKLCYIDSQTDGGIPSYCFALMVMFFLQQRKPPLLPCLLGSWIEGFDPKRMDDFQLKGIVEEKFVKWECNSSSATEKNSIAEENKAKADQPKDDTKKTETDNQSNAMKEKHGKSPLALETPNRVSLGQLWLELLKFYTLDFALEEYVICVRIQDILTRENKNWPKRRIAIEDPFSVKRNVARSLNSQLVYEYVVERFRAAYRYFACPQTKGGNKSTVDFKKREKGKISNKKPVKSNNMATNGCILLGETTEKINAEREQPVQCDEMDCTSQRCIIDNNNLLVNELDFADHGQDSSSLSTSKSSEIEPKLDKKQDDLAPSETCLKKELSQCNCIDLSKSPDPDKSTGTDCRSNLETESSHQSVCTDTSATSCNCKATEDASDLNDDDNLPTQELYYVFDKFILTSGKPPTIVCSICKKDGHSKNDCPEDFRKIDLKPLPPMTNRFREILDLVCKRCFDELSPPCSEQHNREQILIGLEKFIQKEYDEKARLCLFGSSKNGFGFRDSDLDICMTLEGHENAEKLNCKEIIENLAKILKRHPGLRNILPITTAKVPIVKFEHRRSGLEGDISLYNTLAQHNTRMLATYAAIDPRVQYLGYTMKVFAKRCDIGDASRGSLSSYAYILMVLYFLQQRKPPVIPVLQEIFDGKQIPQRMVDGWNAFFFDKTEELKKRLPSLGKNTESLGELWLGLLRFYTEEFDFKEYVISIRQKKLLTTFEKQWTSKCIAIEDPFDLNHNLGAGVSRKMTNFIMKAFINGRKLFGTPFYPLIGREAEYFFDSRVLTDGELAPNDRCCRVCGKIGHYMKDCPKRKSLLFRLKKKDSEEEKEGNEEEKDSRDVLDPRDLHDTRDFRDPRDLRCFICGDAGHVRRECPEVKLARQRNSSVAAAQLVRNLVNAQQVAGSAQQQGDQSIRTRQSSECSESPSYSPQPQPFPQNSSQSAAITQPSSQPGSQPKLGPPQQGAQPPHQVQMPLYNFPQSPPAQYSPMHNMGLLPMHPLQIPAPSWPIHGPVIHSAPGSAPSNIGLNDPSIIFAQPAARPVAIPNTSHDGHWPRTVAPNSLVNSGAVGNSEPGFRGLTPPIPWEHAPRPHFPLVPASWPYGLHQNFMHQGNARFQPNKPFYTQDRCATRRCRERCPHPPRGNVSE
inactive: [1] -0.029 | [2] -0.181 | [3] 0.214 | [4] -0.052 | [5] 0.153

TSG101 (UniProt Q99816)
inactive: [1] 0 | [2] 0.032 | [3] 0.074 | [4] -0.015 | [5] -0.016

TOM1 (UniProt O60784)
inactive: [1] -0.077 | [4] 0.039

UBC (UniProt P0CG48)
inactive: [1] 0.023 | [2] 0.087 | [3] 0.058 | [4] -0.019 | [5] -0.061

UBAP2L (UniProt F8W726)
inactive: [1] -0.05 | [4] 0.046

TRIM5 (UniProt Q9C035)
inactive: [2] 0.021 | [3] 0.023 | [4] 0.155 | [5] -0.004

VDAC1 (UniProt C9JI87)
inactive: [1] -0.132 | [2] -0.004 | [5] 0.137

UFD1 isoform 1 (UniProt Q92890)
inactive: [1] -0.011 | [2] 0.038 | [3] 0.033 | [4] -0.045 | [5] 0.019

TXNL4B (UniProt Q9NX01)
inactive: [1] 0.1 | [2] 0.068 | [4] -0.102 | [5] -0.12
active: [3] -0.537

VDAC1 (UniProt P21796)
inactive: [1] 0.047 | [2] 0.008 | [3] -0.024 | [4] -0.007 | [5] 0.026

TOM1L2 (UniProt Q6ZVM7)
Sequence of UniProt Q6ZVM7 (Q6ZVM7 whole entry, looked up): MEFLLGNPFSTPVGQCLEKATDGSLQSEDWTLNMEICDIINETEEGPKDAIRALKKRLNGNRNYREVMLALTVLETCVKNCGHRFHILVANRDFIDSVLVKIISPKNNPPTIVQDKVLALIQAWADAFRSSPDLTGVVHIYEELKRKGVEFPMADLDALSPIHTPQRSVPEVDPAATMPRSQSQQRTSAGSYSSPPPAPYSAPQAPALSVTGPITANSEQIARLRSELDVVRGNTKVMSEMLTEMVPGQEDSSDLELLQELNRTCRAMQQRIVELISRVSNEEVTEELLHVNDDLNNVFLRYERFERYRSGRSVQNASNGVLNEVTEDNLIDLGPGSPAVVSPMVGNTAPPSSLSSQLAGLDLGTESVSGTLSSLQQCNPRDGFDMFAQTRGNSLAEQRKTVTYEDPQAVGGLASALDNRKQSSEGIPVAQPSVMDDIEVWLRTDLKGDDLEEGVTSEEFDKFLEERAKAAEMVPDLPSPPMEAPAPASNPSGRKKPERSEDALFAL
inactive: [2] 0.138 | [3] 0.101 | [5] -0.001

TMEM179B (UniProt Q7Z7N9)
Sequence of UniProt Q7Z7N9 (Q7Z7N9 whole entry, looked up): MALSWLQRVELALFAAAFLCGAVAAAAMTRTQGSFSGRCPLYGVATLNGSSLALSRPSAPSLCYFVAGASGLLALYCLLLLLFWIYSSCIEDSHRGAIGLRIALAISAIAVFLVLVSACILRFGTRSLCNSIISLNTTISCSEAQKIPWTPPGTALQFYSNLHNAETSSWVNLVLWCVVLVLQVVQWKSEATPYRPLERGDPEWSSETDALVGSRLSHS
inactive: [1] -0.065 | [2] 0.081 | [4] 0.005 | [5] -0.024

WARS1 (UniProt G3V277)
inactive: [1] -0.075 | [3] 0.283 | [4] 0.076

WASH2P (UniProt Q6VEQ5)
inactive: [1] 0.015 | [2] -0.015 | [3] 0.026 | [4] 0.041 | [5] 0.027

TRIQK (UniProt Q629K1)
Sequence of UniProt Q629K1 (Q629K1 whole entry, looked up): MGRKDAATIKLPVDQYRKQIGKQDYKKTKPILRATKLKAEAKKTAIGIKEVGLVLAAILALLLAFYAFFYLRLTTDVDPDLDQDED
inactive: [1] 0.098 | [2] 0.028 | [4] -0.052 | [5] 0.048

VPS28 (UniProt Q9UK41)
inactive: [1] -0.075 | [2] 0.023 | [3] 0.064 | [4] 0.011 | [5] -0.01

TMEM223 (UniProt A0PJW6)
inactive: [1] 0.069 | [2] -0.045 | [3] 0.118 | [4] 0.03 | [5] -0.024

WDR46, A0A0G2JJL1
inactive: [1] 0.129 | [3] -0.546 | [4] 0.303

TTC4 (UniProt O95801)
inactive: [1] -0.089 | [2] -0.008 | [3] 0.099 | [4] 0.022 | [5] -0.029

TOM1 isoform 2 (UniProt O60784)
inactive: [1] 0.044 | [2] 0.001 | [3] -0.074 | [4] 0.046 | [5] 0.008

TMEM192 (UniProt Q8IY95)
inactive: [1] 0.02 | [2] -0.03 | [3] 0.018 | [4] -0.024 | [5] 0.032

TOP2A isoform 4 (UniProt P11388)
inactive: [1] 0.157 | [2] -0.322 | [3] -0.703 | [4] 0.252 | [5] 0.002

TMEM268 isoform 3 (UniProt Q5VZI3)
inactive: [1] -0.008 | [2] 0 | [4] 0.151 | [5] 0.063

TTC33 (UniProt Q6PID6)
inactive: [1] -0.142 | [2] 0.018 | [3] 0.073 | [5] 0.019

TMEM41A (UniProt Q96HV5)
inactive: [1] 0.01 | [3] 0.06 | [4] -0.08

XRCC1 (UniProt P18887)
inactive: [2] 0.091 | [4] 0.07 | [5] 0.062

UTP20 (UniProt O75691)
inactive: [4] 0.034

TVP23C (UniProt Q96ET8)
inactive: [2] 0.048 | [3] 0.041 | [4] 0.029 | [5] 0.086

TMEM120A (UniProt Q9BXJ8)
inactive: [1] -0.126 | [2] 0.056 | [3] 0.012 | [4] -0.11 | [5] -0.049

UBE2Q1 (UniProt Q7Z7E8)
inactive: [1] -0.041 | [2] 0.061 | [3] 0.053 | [4] -0.001 | [5] 0.062

TSC2 (UniProt P49815)
Sequence of UniProt P49815 (P49815 whole entry, looked up): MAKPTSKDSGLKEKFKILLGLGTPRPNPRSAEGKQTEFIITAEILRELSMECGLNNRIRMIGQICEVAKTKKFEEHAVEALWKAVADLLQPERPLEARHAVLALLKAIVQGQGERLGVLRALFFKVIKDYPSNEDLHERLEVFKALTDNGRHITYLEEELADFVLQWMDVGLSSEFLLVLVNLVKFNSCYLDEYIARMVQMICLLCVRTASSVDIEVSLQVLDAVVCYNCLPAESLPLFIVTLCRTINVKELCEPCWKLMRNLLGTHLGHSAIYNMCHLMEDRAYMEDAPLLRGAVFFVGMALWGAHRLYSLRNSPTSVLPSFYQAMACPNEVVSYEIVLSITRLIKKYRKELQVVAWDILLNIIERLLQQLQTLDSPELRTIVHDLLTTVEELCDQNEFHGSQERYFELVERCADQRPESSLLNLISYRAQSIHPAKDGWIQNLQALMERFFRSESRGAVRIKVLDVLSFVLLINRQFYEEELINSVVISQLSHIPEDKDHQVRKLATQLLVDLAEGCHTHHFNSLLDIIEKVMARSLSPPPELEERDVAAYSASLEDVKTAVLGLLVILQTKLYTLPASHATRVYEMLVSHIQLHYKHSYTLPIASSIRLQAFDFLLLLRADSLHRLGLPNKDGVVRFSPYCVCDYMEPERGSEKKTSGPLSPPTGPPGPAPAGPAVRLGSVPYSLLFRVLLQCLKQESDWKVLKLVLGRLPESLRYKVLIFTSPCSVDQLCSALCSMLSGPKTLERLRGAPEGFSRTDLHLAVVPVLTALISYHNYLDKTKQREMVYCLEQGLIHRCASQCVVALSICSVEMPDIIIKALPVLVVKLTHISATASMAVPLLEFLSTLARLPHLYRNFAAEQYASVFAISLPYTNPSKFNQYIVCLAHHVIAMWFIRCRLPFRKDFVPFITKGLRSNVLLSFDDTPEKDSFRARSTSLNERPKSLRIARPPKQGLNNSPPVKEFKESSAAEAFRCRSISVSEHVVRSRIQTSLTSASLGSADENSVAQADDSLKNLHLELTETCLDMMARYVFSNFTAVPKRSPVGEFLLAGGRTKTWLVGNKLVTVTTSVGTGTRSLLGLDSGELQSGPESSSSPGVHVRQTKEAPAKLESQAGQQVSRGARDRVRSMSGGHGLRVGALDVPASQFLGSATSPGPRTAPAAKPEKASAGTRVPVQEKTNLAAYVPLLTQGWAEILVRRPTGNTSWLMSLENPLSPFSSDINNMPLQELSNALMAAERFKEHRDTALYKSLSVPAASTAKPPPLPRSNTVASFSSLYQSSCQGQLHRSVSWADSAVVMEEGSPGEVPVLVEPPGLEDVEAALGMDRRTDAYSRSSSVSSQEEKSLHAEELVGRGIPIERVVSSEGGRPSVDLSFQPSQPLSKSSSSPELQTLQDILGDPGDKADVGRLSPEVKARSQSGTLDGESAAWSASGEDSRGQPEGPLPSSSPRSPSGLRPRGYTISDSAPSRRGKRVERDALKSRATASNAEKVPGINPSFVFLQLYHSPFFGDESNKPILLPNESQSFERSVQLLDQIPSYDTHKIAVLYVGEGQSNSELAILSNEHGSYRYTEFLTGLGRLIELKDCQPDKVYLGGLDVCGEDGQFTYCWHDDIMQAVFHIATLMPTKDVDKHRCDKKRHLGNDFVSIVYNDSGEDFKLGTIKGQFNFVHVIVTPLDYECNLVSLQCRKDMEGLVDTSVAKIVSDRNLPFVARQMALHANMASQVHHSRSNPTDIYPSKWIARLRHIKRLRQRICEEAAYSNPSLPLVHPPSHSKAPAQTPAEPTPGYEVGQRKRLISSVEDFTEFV
inactive: [1] 0.062 | [2] 0.099 | [4] -0.044 | [5] 0.317

U2AF1L5 (UniProt P0DN76)
inactive: [1] -0.008 | [3] -0.075 | [4] 0.057

TPR (UniProt P12270)
inactive: [1] 0.053 | [2] 0.014 | [3] 0.001 | [4] 0.083 | [5] 0.043

ULBP1 (UniProt Q9BZM6)
inactive: [2] 0.014 | [3] -0.001 | [4] -0.036 | [5] -0.038

TXNRD1 isoform 7 (UniProt Q16881)
inactive: [1] 0.046 | [3] 0.138

TMEM104 (UniProt Q8NE00)
inactive: [2] 0.001 | [5] 0.24

TTC26
inactive: [1] 0.06 | [3] 0.02 | [4] 0.198

UBE3B (UniProt Q7Z3V4)
inactive: [1] -0.081 | [2] -0.147 | [4] -0.214 | [5] 0.172
